36 compounds from PubChem BioAssay (EPA / NIEHS) can be followed below.

In general, AC50 refers to the concentration giving half of the maximal activity seen.

“And” between values parts separate entries of the source, which are not always exact repeats. Identical values can stand only once. Records with an inconclusive call do not appear. Some compounds were tested as several samples or in several runs, with calls that do not always agree. The source made the active and inactive calls. Rule for the calls: active = hit-call score of the fitted dose curve at least 0.9, where 1 is the maximum; inconclusive = response in the unintended direction; inactive = score below 0.9.

Chain of Retinoic acid receptor RXR-alpha (Homo sapiens) (P19793 whole entry, looked up, the tested form may be a part): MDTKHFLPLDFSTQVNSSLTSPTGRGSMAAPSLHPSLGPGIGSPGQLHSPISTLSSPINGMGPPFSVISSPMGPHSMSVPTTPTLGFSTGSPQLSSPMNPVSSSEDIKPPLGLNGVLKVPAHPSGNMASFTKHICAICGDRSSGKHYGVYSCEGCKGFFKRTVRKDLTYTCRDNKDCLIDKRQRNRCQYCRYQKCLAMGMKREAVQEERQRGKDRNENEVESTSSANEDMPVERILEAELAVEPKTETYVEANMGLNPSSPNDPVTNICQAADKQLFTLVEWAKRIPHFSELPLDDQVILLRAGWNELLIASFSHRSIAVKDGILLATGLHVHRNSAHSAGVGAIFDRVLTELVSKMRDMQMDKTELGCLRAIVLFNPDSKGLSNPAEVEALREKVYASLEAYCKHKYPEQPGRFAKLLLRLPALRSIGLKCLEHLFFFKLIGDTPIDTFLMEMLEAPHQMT

This experiment has as its target Retinoic acid receptor RXR-alpha (Homo sapiens) (UniProt P19793). In words: OT_NURR1_NURR1RXRa_0480: Odyssey Thera (OT) 8-hour HEK293T Protein Complementation Assay for Nurr1/retinoid X receptor (RXR) (AID 2283385). As to the method:
OT_NURR1_NURR1RXRa_0480 is a cell-based assay that uses HEK293T, a human kidney cell line, with measurements taken at 8 hours after chemical dosing in a 384-well plate.OT_NURR1_NURR1RXRa_0480 is one of one assay component(s) measured or calculated from the OT_NURR1_NURR1RXRa_0480 assay. It is designed to make measurements of protein fragment complementation, a form of binding reporter, as detected with fluorescence intensity signals by Protein-fragment Complementation technology.Data from the assay component OT_NURR1_NURR1RXRa_0480 was analyzed into 1 assay endpoint. This assay endpoint, OT_NURR1_NURR1RXRa_0480, was analyzed in the positive analysis fitting direction relative to DMSO as the negative control and baseline of activity. Using a type of binding reporter, measures of receptor for gain-of-signal activity can be used to understand the binding at the pathway-level as they relate to the gene RXRA. Furthermore, this assay endpoint can be referred to as a primary readout, because the performed assay has only produced 1 assay endpoint. To generalize the intended target to other relatable targets, this assay endpoint is annotated to the nuclear receptor intended target family, where the subfamily is non-steroidal.
Protein-fragment complementation assay, or PCA, is a method for the identification and quantification of protein-protein interactions. In the PCA, the proteins of interest ("bait" and "prey") are each covalently linked to fragments of a third protein (e.g. DHFR, which acts as a "reporter"). Interaction between the bait and the prey proteins brings the fragments of the reporter protein in close proximity to allow them to form a functional reporter protein whose activity can be measured.
Take `CNCc1ccc(NC(=O)c2c[nH]c3c2C(=O)CCC3)cc1`: the compound was called inactive.
Regarding `CC(C)=CCCC(C)CCO` (stereo not given), the AC50 was 90.2 µM (active) and the compound was called inactive.
Consider `COCCOCCOCCOC`, for which the compound was classed as inactive.
Still for that read-out and setting: for `CC(C)CCCCCCOC(=O)c1ccc(C(=O)OCCCCCCC(C)C)c(C(=O)OCCCCCCC(C)C)c1` the value was “inactive”.
As to `CNS(=O)(=O)c1cc(C(=O)N2CCC(CCN3C4CCC3CC(n3c(C)nc5ccccc53)C4)(c3cccc(F)c3)CC2)c(Cl)cc1F` (stereo not given), the AC50 was 14.3 µM (active) and the result was inactive.
In the case of `CC/C(=C\C(=N/O)C(N)=O)C(C)[N+](=O)[O-]` (stereo not given), the AC50 was 31.6 µM (active).
For `Cn1cnc([N+](=O)[O-])c1Sc1ncnc2nc[nH]c12`, the outcome was inactive.
On to `COc1ccc(-n2nc(C(F)F)cc2-c2ccc(S(C)=O)cc2)cc1` (stereo not given), for which the call was inactive.
Still for that read-out and setting: with `CC(C)=CCC/C(C)=C\CO` the entry was “inactive”.
The same measure, in the same setting: for `Clc1nc(Cl)c(Cl)c(Cl)c1Cl` the value was “inactive”; for `COC(=O)CC(=O)OC`, “inactive”.
On the same count and under the same terms, for `CCOCCOCCOCCO` the value was “inactive”; for `Cc1[nH]cnc1C[C@H]1CCc2c(C)c3ccccc3n2C1=O`, “inactive”.
For the compound `Cc1c(-c2cccnc2)c2ccccc2n1CCCCC(=O)O`, the compound was called inactive.
For the compound `CC(C)c1cccc(C(C)C)c1N1C(=O)c2ccc(O)cc2C1=O`, the AC50 is 35.4 µM (active) and the compound was called inactive.
In the case of `O=C(O)c1cccc(Oc2ccccc2)c1`, the outcome was inactive.
On the same count and under the same terms, with `Cc1ccc(S(=O)(=O)O)cc1C` the entry was “inactive”; with `CCCCC(CC)COC(=O)CCCCCCCCC(=O)OCC(CC)CCCC` (stereo not given), “inactive”; with `CC(C)=CCCC(C)=CC=O`, “inactive”.
Same read-out and setting: for `CCOC(=O)CC(CC(=O)OCC)(OC(C)=O)C(=O)OCC` the value was “inactive”; for `CCCCCCc1ccc(O)cc1O`, “inactive”; for `CC(C)=CCC/C(C)=C/CO`, “inactive”.
Regarding `COc1cccc(-c2ccc(/C=C\CN3CCCCCC3)cc2Cl)c1`, the AC50 was 10.3 µM (active).
`Nc1ccc(Nc2ccccc2)cc1`: the outcome was inactive.
Turning to `O=C1OC(=O)C2C3C=CC(C3)C12` (stereo not given), the result was inactive.
On the same count and under the same terms, for `CCCCC(CC)COC(=O)c1ccc(C(=O)OCC(CC)CCCC)cc1` (stereo not given) the value was “inactive”.
`CCOC(=O)COc1ccc2c(c1)CC(NCC(O)c1cccc(Cl)c1)CC2` (stereo not given): the AC50 was 154 nM (active) and 591 nM (active).
Consider `O=P(OC(CCl)CCl)(OC(CCl)CCl)OC(CCl)CCl`, for which the call was inactive.
Still for that read-out and setting: with `CC[C@H](C)C(=O)O[C@H]1C[C@@H](C)C=C2C=C[C@H](C)[C@H](CC[C@@H]3C[C@@H](O)CC(=O)O3)[C@H]21` the entry was “inactive”.
As to `O=c1n(CC2CO2)c(=O)n(CC2CO2)c(=O)n1CC1CO1` (stereo not given), the AC50 was 50 µM (active) and 34.7 µM (active).
Regarding `COCCOc1cc2cc(C(=O)NC3CCN(C(C)C)CC3)n(CC(=O)Nc3ccc(Cl)cn3)c2cn1`, the outcome was inactive.
The same measure, in the same setting: with `CCn1nc(Cc2ccccc2)cc1C1CCN(C[C@H]2C[C@H](N(C)[C@@H](C(=O)O)C(C)C)C[C@@H]2c2cccc(F)c2)CC1` the entry was “inactive”.
Turning to `O=C(O)c1cccc(N(Cc2cccnc2)c2ccc(OC(F)F)c(OC(F)F)c2)c1`, the AC50 was 29.4 µM (active).
For the compound `O=C(OC[C@H]1O[C@@H](OC(=O)c2cc(O)c(O)c(OC(=O)c3cc(O)c(O)c(O)c3)c2)[C@H](OC(=O)c2cc(O)c(O)c(OC(=O)c3cc(O)c(O)c(O)c3)c2)[C@@H](OC(=O)c2cc(O)c(O)c(OC(=O)c3cc(O)c(O)c(O)c3)c2)[C@@H]1OC(=O)c1cc(O)c(O)c(OC(=O)c2cc(O)c(O)c(O)c2)c1)c1cc(O)c(O)c(OC(=O)c2cc(O)c(O)c(O)c2)c1`, the result was inactive and the AC50 was 20.5 µM (active).
With `Fc1ccccc1[C@@H](F)COC1CCC(Nc2ncnc3[nH]ncc23)CC1` (stereo not given in full), the compound was classed as inactive.
Still for that read-out and setting: for `CC(O)CN(CCN(CC(C)O)CC(C)O)CC(C)O` (stereo not given) the value was “inactive”.
